Data as given in PubChem BioAssay (NCI).
Values joined by “and” are separate entries in the source; they are usually repeats but may differ in a detail not shown here. Identical values can stand only once. Compounds without any hit were thinned out: in the full panel of roughly 83,000, 20% have a hit.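 Values shown are percent growth following 48 h exposure of cells in 96-well plates to a single concentration of compound; below 10 was considered active.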 Active and inactive are the calls of the source.

Tested on: RPMI-8226 leukemia
Assay: NCI-60 one-dose screen, 48 h (100 = growth as untreated, 0 = no growth, -100 = all killed)
Details: 10 µM unless noted

Row | Structure (SMILES) | growth
1 | CC1(c2ccc3ccccc3c2)CCC(=O)O1 (stereo not given) | 109% (inactive)
2 | CC1=C(/C=C/C(C)=C/C=C/C(C)=C/C=N/NC(=S)NC(=S)N/N=C/C=C(C)/C=C/C=C(C)/C=C/C2=C(C)CCCC2(C)C)C(C)(C)CCC1 | -2.02% (active) and -32.7% (active)
3 | CCCCOc1cc(C(=O)NCCN(CC)CC)c2ccccc2n1 | 85.4% (inactive) and 93.6% (inactive)
4 | COc1cc2c(c(OC)c1OC)-c1ccc(OC)c(=O)cc1[C@@H](NC(C)=O)CC2 | 9.21% (active) and 2.34% (active)
5 | CN1CCN(c2ccc3nc(-c4c(N)c5c(F)cccc5[nH]c4=O)[nH]c3c2)CC1 | 47.5% (inactive) and 53.7% (inactive)

Tested on: OVCAR-8 ovarian
Assay: as above
Details: 10 µM unless noted

Row | Structure (SMILES) | growth
6 | O=[N+]([O-])c1ccccc1/C=N\Nc1ccccc1 | 91.1% (inactive) and 89.9% (inactive)
7 | CCN(CC)CCNc1cc(-c2cccc(OC(F)(F)F)c2)nc2ccc(N3CCCC3)cc12 | 39.7% (inactive) and 2.29% (active) and 22.4% (inactive)
8 | CC(=O)Nc1cc(S(=O)(=O)O)cc2cc(S(=O)(=O)O)c(N=Nc3ccccc3)c(O)c12 | 109% (inactive) and 99.5% (inactive)
9 | CC(C)CNC(=O)c1ccccc1C(=O)NC1(C(=O)NCC(C)C)CCCC1 | 101% (inactive) and 104% (inactive)
10 | COc1cc2nc(N3CCN(C(=O)C4COc5ccccc5O4)CC3)nc(N)c2cc1OC (stereo not given) | 91.7% (inactive) and 94.7% (inactive) and 101% (inactive)
